uPA generation = blocks generation of uPA at the cell surface; cell surface uPA generation assay, qHTS; Potency, µM (highest dose often 38.3 µM), for the others: at the top dose activity change, negative = inhibition, actives largely listed as inhibitors; 330,000 compounds, 0.31% hits; AID 540303; active = well fitted inhibition curve with a large enough effect; inconclusive = small, poorly fitted or top-dose-only effect; inactive = no such curve, though single readings can be large or run the other way; tested in mouse RAW 264.7 cells; note: potency is the fitted concentration of half-maximal effect; nearly all actives have a fitted effect of over 55% in size
TDP1 cell CPT = growth inhibition of DT40 Tdp1-/-;hTDP1 cells with camptothecin (screen for TDP1 inhibitors). chicken DT40 Tdp1-/-;hTDP1 cells + 20 nM CPT, ATP luminescence, 48 h. Potency, µM (highest dose often 46.2 µM), for the others: top-dose activity change, negative = growth inhibition, actives largely listed as inhibitors. 420,000 compounds, 12% hits. AID 686979; note: potency is the fitted concentration of half-maximal effect; nearly all actives have a fitted effect of over 55% in size
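Cell growth measured by CellTiter-Glo luminescence after a minimum 48 h, 37 C compound exposure with 20 nM CPT in Tdp1-knockout DT40 cells stably expressing hTDP1, seeded 400/well; qHTS titration format.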
IL-1B inflam inh = blocks inflammasome-driven IL-1 beta release; activity change, % at 57.5 µM; AID 743279; 360,000 compounds, 4.7% hits; THP-1 LPS/ATP IL-1B secretion, AlphaLISA, 16 h; stronger effect = lower value; in the data active = activity change below about -50%; inconclusive = mostly about -30% to -49%
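THP-1 cells pretreated 1 hr with compounds (up to 57.5 uM final), then stimulated with LPS (250 ng/mL final) plus ATP (1.25 mM final); secreted IL-1B measured by AlphaLISA after 16 hr, decreased signal indicating inhibition.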
DT40 TDP1 no CPT = qHTS for Inhibitors of human tyrosyl-DNA phosphodiesterase 1 (TDP1): qHTS in cells in absence of CPT; 420,000 compounds, 15% hits; Potency, µM (series often up to 46.2 µM), without a hit: top-dose activity change, negative = growth inhibition, actives largely listed as inhibitors; AID 686978, 2013; DT40 Tdp1-/- hTDP1 cells, no CPT, ATP luminescence, 48 h; note: potency is the fitted concentration of half-maximal effect; nearly all actives have a fitted effect of over 55% in size
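DT40 Tdp1-/-;hTDP1 cells, no CPT (DMSO vehicle only), 400 cells/well; compounds pin-transferred; ≥48 hr, 37 °C; CellTiter-Glo 30 min RT dark, luminescence read.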
HT1080-NT tox = kills 2HG-producing HT-1080-NT fibrosarcoma cells; HT-1080-NT fibrosarcoma viability, CellTiter-Glo ATP luminescence, 48 h; Potency, µM (doses to about 46.1 µM), for the others: top-dose activity, negative = less viability, usual class: cytotoxic; 360,000 compounds, 1.6% hits;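 note: NT is the 2HG producing partner of a matched IDH1 knockdown line; potency is the fitted concentration of half-maximal effect; 0% = DMSO-treated cells and -100% = media-only wells without cells; nearly all actives have a fitted effect of over 55% in size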
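Luminescent CellTiter-Glo readout after 48 hours of compound exposure at 37 degrees C defined viability of HT-1080-NT cells. Activity was normalized to DMSO wells and cell-free media wells; concentration-response curves were fitted and assigned curve classes.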
HT1080 IDH1KD tx = kills HT-1080 cells with IDH1 knockdown; HT-1080 IDH1 knockdown viability, ATP luminescence, 48 h; Potency, µM (highest dose often 46.1 µM), without a hit: top-dose activity, negative = toxicity, hits mostly cytotoxic; 360,000 compounds, 2% hits; AID 686971;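 note: potency is the fitted concentration of half-maximal effect; 0% = DMSO wells and -100% = cell-free medium wells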
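Assay cells: HT-1080 with IDH1 knockdown, 750 per well, RPMI/5% FBS. Exposure: 48 h at 37 °C following 2 h pre-incubation. Read: CellTiter-Glo luminescence; fitted concentration-response, curve class assigned.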
* marks the source's active call; other numbers are inactive results; ? = inconclusive; · = no result given; [ ] = dose if it differs, or a comment. Only some compounds are listed: those with a hit (about 19% of all), similar ones and a draw of the others. Unless noted, calls come from the whole dose curve; as a rule, active = well fitted curve in the direction sought with a large enough effect; inconclusive = small, poorly fitted or top-dose-only effect, or another doubt; inactive = no such curve, though single readings can be large; an effect the other way counts as inactive or inconclusive. Unless noted, % is set by controls: 0 for no effect and ±100 for the full control effect.

SMILES | uPA generation | TDP1 cell CPT | IL-1B inflam inh | DT40 TDP1 no CPT | HT1080-NT tox | HT1080 IDH1KD tx
COc1ccc(OC)c([C@@H](O)[C@H](C)N)c1 | · | -26% | · | -15% | · | ·
COC(=O)C1=C(c2ccc(F)cc2F)C[C@@H]2CC[C@H]1N2C(=O)NCc1ccco1 | -27% | -8% | 3 | ? | -13% | 12%
O=NN(CCCl)C(=O)NCCCl | 21% | ? | 33 | ? | 20% | 4%
O=C(CCc1ccc(O)cc1)N1C[C@H]2C[C@@H](C1)c1cccc(=O)n1C2 | 0% | 6% | 13 | 2% | 5% | 1%
CN1CCN(Cc2nc3ccccc3c(=O)[nH]2)CC1 | · | -28% | 26 | -7% | -7%[9.24 µM] | -9%
Cc1ccc2c(c1)[C@H]1[C@H](CO2)[C@H](c2ccccc2)[C@]2(C)C(=O)N(CC3CCCO3)CC(=O)N12 (stereo not given in full) | 11% | 3% | -10 | ? | 2% | 8%
CC(C)CN1CCN(Cc2ccc(F)cc2Cl)CC1CCO (stereo not given) | 5% | -10% | 27 | 14% | 21% | -1%
C[C@H]1COC2=C1C(=O)C(=O)c1c2ccc2c1CCCC2(C)C | -21% | 5.2µM* | -21 | 5.2µM* | ? | -28%
CN(C)P(=O)(N(C)C)N1CC1 | -3% | -16% | -6 | -4% | 7% | 10%
Cc1c(CCN)ccc2c1[nH]c1ccccc12 | -4% | ? | 0 | 29µM* | -1% | 0%
O=c1c2ccccc2nc(-c2ccco2)n1-c1ccccc1 | 0% | ? | -11 | ? | 13% | 12%
Cc1nnc2n1-c1ccc(Cl)cc1C(c1ccccc1Cl)=NC2 | · | -3% | · | -3% | · | ·
C[C@@H]1O[C@@H](O[C@@H]2C=C3CC[C@@H]4[C@H](CC[C@]5(C)[C@@H](c6ccc(=O)oc6)CC[C@]45O)[C@@]3(C)CC2)[C@H](O)[C@H](O)[C@H]1O | · | 0.14µM* | · | 0.13µM* | · | ·
O=C1CC(c2ccc(F)cc2)c2c(c3ccccc3oc2=O)O1 (stereo not given) | · | -8% | · | -5% | · | ·
C/C(=C\c1ccc(N(C)C)cc1)[N+](=O)[O-] | · | 4.1µM* | -107* | 4.1µM* | 11µM* | 6.3µM*
O=C(CSc1nc2ccccc2c(=O)n1-c1ccc(Cl)c(Cl)c1)Nc1ccc2c(c1)CCC2 | · | ? | 8 | ? | 9% | 7%
CCOC(=O)c1c(-c2ccc(OC)cc2)oc2ccc(OC(=O)N(C)C)cc12 | -9% | ? | -7 | 18µM* | ? | ?
O=C1C(=O)c2cccc3cccc1c23 | 8% | 0.58µM* | 5 | 0.65µM* | 0% | 6%
Cc1ccc(C)c(N2CCN(C(=O)C3CCCN(S(=O)(=O)c4cccc5nsnc45)C3)CC2)c1 (stereo not given) | · | 5.8µM* | · | 7.3µM* | · | ·
O=C(Nc1ccc(Cl)c(C(F)(F)F)c1)NC1CC2CCCC(C1)N2Cc1ccccc1 (stereo not given) | 0% | 18µM* | -106* | 13µM* | 18µM* | ?
Cc1ccc(CCNC(=O)c2cc3cc(S(=O)(=O)N4CCCCC4)ccc3n2C)cc1 | · | 7.3µM* | · | 2.9µM* | · | ·
CN(C)S(=O)(=O)c1cc(NC(=O)COC(=O)Cc2ccccc2)ccc1Cl | -7% | ? | 17 | 18µM* | 0% | 2%
CN1C2CCC1CC(OC(c1ccccc1)c1ccc(Cl)cc1)C2 (stereo not given) | · | 3µM* | · | 4.7µM* | · | ·
Cc1ncc(CO)c2c1Oc1nc(-c3ccccc3Cl)nc(SCc3ccccc3F)c1C2 | · | 15µM* | · | 15µM* | · | ·
Cc1ccc2c(c1)C1CN(C)CCC1N2C(=O)CCCN1C(=O)c2cccc3cccc(c23)C1=O (stereo not given) | -2% | -11% | -14 | ? | · | ?
SMILES | uPA generation | TDP1 cell CPT | IL-1B inflam inh | DT40 TDP1 no CPT | HT1080-NT tox | HT1080 IDH1KD tx
Cc1ccc2nc(NC(=O)c3cccn(Cc4ccc(Cl)cc4)c3=O)sc2c1 | · | -3% | · | 2% | · | ·
CC1=[N+]([O-])C2(N)CCc3nonc3C2(O)C1 (stereo not given) | 0% | -1% | 3 | -4% | 17% | 18%
Cc1ccccc1NC(=O)CSc1nc2ccccc2c2nc(CCn3c(C)nc4ccccc43)nn12 | · | 15µM* | · | 18µM* | · | ·
COc1cc(OC)c2c(c1)OC(c1ccc(OC)c(OC)c1)C(O)C2 (stereo not given) | · | -29% | · | -26% | · | ·
CCCCCn1c(=O)c(C(=O)Nc2cc(C)ccn2)c(O)c2ccccc21 | -1% | 7.3µM* | 3 | 7.3µM* | 23% | 23%
N#CC1c2ccccc2-n2nncc2CN1S(=O)(=O)c1ccccc1 (stereo not given) | 14% | -2% | 18 | -1% | 15% | 12%
COc1ccc(OC)c(-n2c(O)c(C=Nc3c(C)n(C)n(-c4ccccc4)c3=O)c(=O)[nH]c2=S)c1 | 0% | 7% | · | -14% | 12% | 9%
O=S1(=O)N(Cc2ccc(F)cc2)CCCN1Cc1ccccc1Cl | 1% | -9% | -7 | -11% | -11% | 2%
O=C(c1ccc(F)cc1)N1CCC(c2nc(-c3ccc(S(=O)(=O)N4CCCC4)cc3)no2)CC1 | · | 21µM* | · | 12µM* | · | ·
Cc1cc2c(cc(C(=O)N3CCC(C(=O)NC4CCCC4)CC3)n2Cc2c(F)cccc2Cl)o1 | -25% | 18µM* | 18 | 23µM* | 1% | 3%
CCCCCn1c(=O)c(C(=O)Nc2cnccn2)c(O)c2ccccc21 | -5% | 4.1µM* | 82 | 2.9µM* | -16% | -26%
CC(=O)CC1CCCCN1 (stereo not given) | · | -2% | · | 1% | · | ·
CC(C)Cc1nnc(NC(=O)CCC(=O)N2CCN(CCOC(c3ccccc3)c3ccccc3)CC2)s1 | -7% | ? | -2 | ? | -4% | -19%

Bioassay records as filed in PubChem BioAssay.
